Assay results published in PubChem BioAssay AID602162 (NMMLSC, 2011).
In all, about 360,000 compounds went through this assay and about 690 (0.19%) were called active.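 The calls were made as follows: active = fluorescence ratio to DMSO below 75%, the collection mean minus 3 SD; inconclusive = too few cells collected in the well; inactive = the rest.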 The full list was thinned out, with actives kept by preference.

Molecular target: ATP-binding cassette sub-family B member 6 (Homo sapiens) (UniProt Q9NP58)
Experiment: ABCB6 transporter inhibitors, primary screen, K562-ABCB6 cells, flow cytometry, MLPCN library (AID 602162);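 also: signal is porphyrin accumulated inside mitochondria; 100% equals median channel fluorescence of DMSO control wells; lower ratio means ABCB6 inhibition with less porphyrin fluorescence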
Conditions: K562-ABCB6 porphyrin accumulation, 1 h, at 10 µM, stronger effect = lower value

Sequence of ATP-binding cassette sub-family B member 6 (Homo sapiens) (Q9NP58 whole entry, looked up): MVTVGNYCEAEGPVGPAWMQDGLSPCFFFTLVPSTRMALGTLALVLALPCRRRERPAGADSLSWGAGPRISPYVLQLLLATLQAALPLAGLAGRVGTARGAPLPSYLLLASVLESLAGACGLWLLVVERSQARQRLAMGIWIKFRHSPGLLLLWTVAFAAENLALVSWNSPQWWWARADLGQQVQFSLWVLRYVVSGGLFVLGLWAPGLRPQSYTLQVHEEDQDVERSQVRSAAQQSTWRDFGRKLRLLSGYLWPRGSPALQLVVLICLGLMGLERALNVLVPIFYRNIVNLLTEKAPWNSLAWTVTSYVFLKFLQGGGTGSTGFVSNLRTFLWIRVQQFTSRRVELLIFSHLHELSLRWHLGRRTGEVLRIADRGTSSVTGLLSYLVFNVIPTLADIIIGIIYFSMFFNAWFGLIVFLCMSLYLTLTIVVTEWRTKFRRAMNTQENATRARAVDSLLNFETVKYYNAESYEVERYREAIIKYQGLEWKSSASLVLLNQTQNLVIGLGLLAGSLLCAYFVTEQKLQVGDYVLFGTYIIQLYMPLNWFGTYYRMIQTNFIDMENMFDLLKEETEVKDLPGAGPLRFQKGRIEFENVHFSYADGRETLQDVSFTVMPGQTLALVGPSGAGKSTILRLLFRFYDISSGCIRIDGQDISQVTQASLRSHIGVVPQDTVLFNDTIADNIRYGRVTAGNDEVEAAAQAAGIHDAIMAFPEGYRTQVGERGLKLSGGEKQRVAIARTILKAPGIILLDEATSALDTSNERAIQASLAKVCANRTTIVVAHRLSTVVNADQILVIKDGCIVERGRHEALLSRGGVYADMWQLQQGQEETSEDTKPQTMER

Structure (SMILES) | fluorescence ratio to DMSO
CCOC(=O)c1ccc(-n2c(C)nc3c(cnn3-c3ccccc3C)c2=O)cc1 | 100% (inactive)
CCC(=O)N1c2ccccc2NC2=C(C(=O)CCC2)C1c1ccco1 (stereo not drawn) | 101% (inactive)
Cc1ccc(S(=O)(=O)N2CCC(Oc3ccc(-n4cnnn4)cc3)CC2)cc1 | 96% (inactive)
Cc1ccccc1OCC(=O)Nc1nnc(S(=O)(=O)N2CCCC2)s1 | 56% (active)
O=C(c1cccc(S(=O)(=O)N2CCCC2)c1)N(Cc1ccco1)C1CCS(=O)(=O)C1 (stereo not drawn) | 97% (inactive)
Cc1cccc(NS(=O)(=O)c2ccc(C)c(C(=O)NCc3cccnc3)c2)c1 | 98% (inactive)
Cc1cc(C(=O)CSc2nc(N)cc(=O)[nH]2)c(C)n1-c1cccc(F)c1 | 72% (active)
O=C1CCCC2=C1C(c1cccs1)CC(=O)N2c1ccc(F)cc1 (stereo not drawn) | 95% (inactive)
CCCOP(=O)(c1ccc(N(C)C)cc1)C(O)c1cc(OC)c(OC)c(OC)c1 (stereo not drawn) | 94% (inactive)
CSC1=NN(c2ccccc2)CN(c2ccccc2)N1C | 98% (inactive)
O=C(NCc1cccs1)C(=O)NCC1OCCCN1S(=O)(=O)c1ccc(F)cc1 (stereo not drawn) | 103% (inactive)
C=Cn1cc[n+](CC(=O)c2ccc(OC)c(OC)c2)c1 | 97% (inactive)
CS(=O)(=O)N1CCC(C(=O)N2CCN(c3ccccc3)CC2)CC1 | 108% (inactive)
CCOc1ccc(NC(=O)CC2NCCNC2=O)cc1 (stereo not drawn) | 73% (active)
CCCn1c(O)c(CN2CCCC(C)C2)c(C)c(C#N)c1=O (stereo not drawn) | 96% (inactive)
CCCn1c(N)c(C(=O)CSc2nnc(-c3cccnc3)n2-c2ccc(C)cc2C)c(=O)[nH]c1=O | 101% (inactive)
COC(=O)c1ccc(CN2C(=O)C(Cc3ccccc3)ON=C2c2ncccc2C)o1 (stereo not drawn) | 94% (inactive)
CC1CCN(C(NC(=O)c2ccco2)C(=O)c2ccccc2)CC1 (stereo not drawn) | 99% (inactive)
Cc1nccn1-c1ccc(NC(=O)[C@H]2O[C@@H](n3ccc(=O)[nH]c3=O)[C@H](O)[C@@H]2O)cc1 | 99% (inactive)
CCOc1cc2[nH]c(=S)n(Cc3ccc(C(=O)NCCOC)cc3)c(=O)c2cc1OCC | 98% (inactive)
CC(CC(=O)Nc1ccccc1)n1ccnc1 (stereo not drawn) | 96% (inactive)
COc1cccc(N(CC(=O)N2CCc3ccccc3C2)S(C)(=O)=O)c1 | 73% (active)
COc1ccc(/C=C(\NC(=O)c2ccc(OCC(C)C)cc2)C(=O)OCc2ccco2)cc1 | 100% (inactive)
Cc1ccc(S(=O)(=O)N(CC(=O)N2CCc3ccccc3C2)c2cccc(Cl)c2)cc1 | 90% (inactive)

Structure (SMILES) | fluorescence ratio to DMSO
O=C(CSc1nncs1)NC1CCCc2ccccc21 (stereo not drawn) | 104% (inactive)
Cc1ccccc1OC(=O)Cn1c(C(F)(F)F)nc2ccccc21 | 93% (inactive)
CCOC(=O)N1CCN(C(=O)CN(C2CCCCC2)S(C)(=O)=O)CC1 | 73% (active)
CC1(C)O[C@H]2CC(=O)OCC23[C@H]2CC[C@@]4(C)[C@H](c5ccoc5)OC(=O)[C@H]5O[C@]54[C@]2(C)C(=O)C[C@@H]13 (stereo partly drawn) | 100% (inactive)
CC(C)[C@H](NC(=O)Nc1ccc(S(N)(=O)=O)cc1)C(=O)O | 107% (inactive)
COC(=O)c1ccc2nc(C3CCCCC3)c(Cc3cccc(F)c3)n2c1 | 107% (inactive)
O=C(O)c1ccn(COc2ccc(Br)cc2)n1 | 95% (inactive)
Cc1nn(-c2ccccc2)c(C)c1C(=O)OCC(=O)NC(=O)NC1CCCCC1 | 74% (active)
Cc1ccc(S(=O)(=O)N2C[C@@H]3CCCC[C@@H]3[C@@H](C)[C@H]2c2cn(Cc3ccccc3)c3ccc(F)cc23)cc1 | 97% (inactive)
Cc1cccc(N2CCN(C(=O)c3cnn4c(C(F)F)cc(-c5ccccc5)nc34)CC2)c1C | 97% (inactive)
O=C(Nn1cnc2ccccc2c1=O)c1ccc(F)cc1Cl | 26% (active)
CC(C)(C)n1cnnc1Sc1ccc([N+](=O)[O-])cn1 | 101% (inactive)
Nc1nc(SCc2cccc(Br)c2)n[nH]1 | 98% (inactive)
O=C(Nc1ccc(F)cc1)Nc1nnc([C@H]2C[C@H](O)[C@@H](CO)O2)s1 | 104% (inactive)
O=C(CN1C(=O)NC2(CCCC2)C1=O)Nc1ccc(F)c(F)c1F | 104% (inactive)
CC(Oc1ccccc1)C(=O)NN1Cc2ccccc2C1=N (stereo not drawn) | 99% (inactive)
O=C(CSc1nnc(Nc2ccccc2F)s1)NC1CCCC1 | 101% (inactive)
COc1cc2c(cc1OC)C(c1cccc([N+](=O)[O-])c1)=NCC2 | 100% (inactive)
Cc1ccc(Cl)cc1N1CCN(C(=O)c2cccc3c(=O)c(C)c(-c4ccccc4)oc23)CC1 | 73% (active)
C=CCn1c(CNS(=O)(=O)c2ccc(Br)cc2)nnc1SC | 96% (inactive)
Cc1ccccc1Cn1c(C)c(C(=O)NCc2cccc(C(F)(F)F)c2)sc1=O | 98% (inactive)
O=S(=O)(c1ccc(F)cc1)n1ccc(-c2cnc(-c3ccccc3)s2)n1 | 91% (inactive)
C=CCc1cccc(/C=N/NC(=O)COc2ccc(-n3cnnn3)cc2)c1O | 93% (inactive)
Cc1cc(C)cc(NC(=O)NCc2ccccn2)c1 | 58% (active)

Structure (SMILES) | fluorescence ratio to DMSO
O=C(/C=C/c1ccccc1)Oc1coc(CSc2ncccn2)cc1=O | 104% (inactive)
CCOc1ccc(C(=O)COC(=O)c2ccc(-n3cnnn3)cc2)cc1 | 101% (inactive)
O=C(Nc1ccccc1C(=O)N1CCCCCC1)c1ccccc1Cl | 99% (inactive)
Cc1ncn2cc(-c3ccc(Cl)cc3Cl)[nH]c(=O)c12 | 96% (inactive)
Cc1cc(C(=O)CSc2nc(N)cc(=O)[nH]2)c(C)n1CCc1ccc(Cl)cc1 | 95% (inactive)
COc1ccc(C(=O)OCC(=O)c2ccc(Cl)s2)c(OC)c1OC | 101% (inactive)
O=C1C=C(c2cccc(Br)c2)C[C@@H](c2ccc(F)cc2)C1 | 101% (inactive)
O=C(COc1ccc(-n2cnnn2)cc1)Nc1ccccc1Cl | 73% (active)
Cc1cccc(N2CCN(C(=O)CCS(=O)(=O)c3ccc4c(c3)NC(=O)C(C)S4)CC2)c1C (stereo not drawn) | 74% (active)
CCC(c1nnnn1-c1ccc2c(c1)OCCO2)N1CCN(c2ccc(C(F)(F)F)cn2)CC1 (stereo not drawn) | 99% (inactive)
CCOC(=O)C1CCCN(C(=O)COc2ccc(N(C)S(=O)(=O)c3ccc(C)cc3)cc2)C1 (stereo not drawn) | 98% (inactive)
C/C(CCc1ccccc1)=N\NC(=O)c1ccc(CN2CCOCC2)cc1 | 97% (inactive)
CC(C)(C)C(=O)c1cnc(Nc2ccccc2)s1 | 94% (inactive)
Fc1cccc(Cc2noc(CN3CCN(c4cnccn4)CC3)n2)c1 | 95% (inactive)
COc1ccc(OC)c(C(=O)NC(CC(N)=O)c2ccc(N3CCC(N4CCCCC4)CC3)c([N+](=O)[O-])c2)c1 (stereo not drawn) | 92% (inactive)
Cc1cccc(C)c1NC(=O)COC(=O)c1c(C)nn(-c2ccccc2)c1C | 100% (inactive)
O=C(c1ccc(Cl)cc1)c1cnc(Nc2ccccc2)s1 | 70% (active)
COc1ccc(S(=O)(=O)N2CCOCC2)cc1NC(=O)CSc1ncnc2ccccc12 | 92% (inactive)
CC1(C)O[C@@H]2[C@H](O1)[C@@H](COS(=O)(=O)O)O[C@H]2n1cnc2c(=O)[nH]cnc21 | 98% (inactive)
O=S1(=O)CC(N2CCN(Cc3ccccc3F)CC2)CN1Cc1cn(Cc2cccc(C(F)(F)F)c2)nn1 (stereo not drawn) | 96% (inactive)
COc1ccc(CNC(=O)CN2C(=O)NC3(CCCc4sccc43)C2=O)cc1 (stereo not drawn) | 93% (inactive)
CCc1ccc(-c2cc(C(=O)NN3CCN(C)CC3)c3ccccc3n2)cc1 | 99% (inactive)
Cc1ccc(CCNC(=O)c2ccc3nc4ccccc4c(=O)n3c2)cc1 | 100% (inactive)
COC(=O)C(=Nc1ccccc1)/C(C(=O)C(=O)N(C)c1ccccc1)=C(\O)c1ccc(Cl)cc1 | 94% (inactive)

Structure (SMILES) | fluorescence ratio to DMSO
CCCOc1cccc(C(=O)Nc2ccccc2C(=O)N2CCN(C)CC2)c1 | 99% (inactive)
OCCC1CN(Cc2cccc(O)c2)CCN1CCc1ccccc1 (stereo not drawn) | 93% (inactive)
C=CCn1c(SCC(=O)NCc2ccccc2)nnc1-c1cc(Br)ccc1O | 53% (active)
CN(C(=O)c1ccccc1)c1nccnc1C#N | 98% (inactive)
COc1ccccc1CNC(=O)CSc1nc(=O)n(Cc2ccncc2)c2c1CCC2 | 100% (inactive)
CCN(CC(=O)Nc1ccc(NC(C)=O)cc1)C(=O)C1CC(=O)N(c2ccc3c(c2)OCCO3)C1 (stereo not drawn) | 91% (inactive)
Cc1cnc(C(=O)OCc2c(C)cc(C(C)(C)C)cc2C)cn1 | 104% (inactive)
COc1ccc(CCNS(=O)(=O)c2ccc(Cl)s2)cc1OC | 88% (inactive)
CCOC(=O)C1CSC(CC(=O)Nc2ccc(OCC)cc2)C(=O)N1 (stereo not drawn) | 95% (inactive)
Cc1ccc2c(C)c(C(=O)N(C)Cc3ccncn3)oc2c1C | 96% (inactive)
CCOc1ccc(OCC(=O)OC(C)C(=O)NC2CCCCC2C)cc1 (stereo not drawn) | 99% (inactive)
CCOC(=O)CSc1nc(N2CCOCC2)c2c(c1C#N)CC(C(C)C)OC2 (stereo not drawn) | 97% (inactive)
Cc1sc2ncn(CC(=O)NCCCC(=O)N(C)Cc3ccccc3)c(=O)c2c1C | 97% (inactive)
CN(CC(=O)Nc1cccc(F)c1)C(=O)C1CSC2(C)CCC(=O)N12 (stereo not drawn) | 96% (inactive)
Cc1cccc(C(=O)NCc2nnc(SC(C)C(=O)Nc3nnc(C)s3)n2C)c1 (stereo not drawn) | 101% (inactive)
COc1ccc(CCNc2nc(C)cc(C)n2)cc1OC | 95% (inactive)
O=C(NCc1ccco1)C(c1ccncc1)N(C(=O)Cn1nnc2ccccc21)c1ccccc1 (stereo not drawn) | 94% (inactive)
Cc1c(C(=O)NC(=S)NCc2cccnc2)oc2ccccc12 | 99% (inactive)
CC1(C)Cc2c(C#N)c(SCc3nc4ccccc4[nH]3)nc(N3CCOCC3)c2CO1 | 74% (active)
CCOC1=C2[C@H]([C@H]3C(=O)N(c4ccccc4)C(=O)[C@H]3C1)[C@@H](c1ccccc1)N(S(=O)(=O)c1ccc(C)cc1)[C@H]2c1ccccc1 | 104% (inactive)
CC1CCN(C(=O)CSc2nnc(-c3ccco3)n2N)CC1 | 95% (inactive)
